# Bioassay records as filed in PubChem BioAssay.
# Only some compounds are listed: those with a hit (about 4.7% of all), similar ones and a draw of the others.
# D1 PAM = potentiators of human D1 dopamine receptor; P21728; HEK293 TREx D1 cells, calcium flux, dopamine EC20 potentiation; potentiation, % at 10 µM; 0.036% of 360,000 active; AID 504651; in the data active = potentiation above about 30%; note: 0% is about no effect
# TRHR PAM = TRH receptor (human) allosteric enhancement | 0.66% of 360,000 active | AID 493056 | P34981 | enhancement, % at 2 µM | TRHR cells, fluo-8 calcium fluorescence, EC20 TRH enhancement; in the data active = enhancement above about 30%; note: 0% is about no effect
# Target sequence (P34981 whole entry, looked up): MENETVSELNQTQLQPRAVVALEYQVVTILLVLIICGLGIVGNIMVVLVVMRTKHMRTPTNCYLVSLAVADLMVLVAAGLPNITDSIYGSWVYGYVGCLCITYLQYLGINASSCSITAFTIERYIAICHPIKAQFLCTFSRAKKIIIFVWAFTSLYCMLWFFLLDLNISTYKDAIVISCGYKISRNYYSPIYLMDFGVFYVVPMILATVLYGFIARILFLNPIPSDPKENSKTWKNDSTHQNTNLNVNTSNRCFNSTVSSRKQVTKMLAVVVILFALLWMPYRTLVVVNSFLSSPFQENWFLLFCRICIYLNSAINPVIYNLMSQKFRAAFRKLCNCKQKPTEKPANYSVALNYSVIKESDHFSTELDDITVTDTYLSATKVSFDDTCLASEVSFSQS
#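 TRHR-expressing cells loaded with fluo-8 calcium dye were read kinetically (ex 480/em 530) during compound addition, then stimulated with an EC20 of TRH (10 nM final). Enhancement of the Gq-mediated intracellular calcium response was scored.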
# D1 antag = blocks dopamine activation of the human D1 receptor | P21728 | HEK293 TREx D1 cells, calcium flux, dopamine EC80; hits give low values | activity change, negative = inhibition, % at 10 µM | 3.2% of 360,000 active; in the data active = activity change below about -30%; note: % is set by controls: 0 for no effect and ±100 for the full control effect
#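 Tetracycline-induced HEK293 T-REx cells with force-coupled D1 receptor were loaded with a no-wash calcium dye. Compound was added after a 10 s baseline and read kinetically for 180 s; EC80 dopamine was then added and calcium flux followed another 180 s.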
# D1 agonist = activates the human D1 dopamine receptor. HEK293 T-REx D1 cells, calcium flux, agonist mode. activation, % at 2 µM. 1% of 360,000 active; note: 0% is about no effect
#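 Inducible HEK293 T-REx D1 cells, force-coupled to calcium signalling, were plated at 4000 cells/well with tetracycline and held overnight at 30 C. After no-wash calcium dye loading, compound-evoked calcium rise over 180 s flagged agonists.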
# TRHR ag = TRH receptor (human) agonism; 0.18% of 360,000 active; activation, % at 2 µM; TRHR cells, calcium flux fluo-8, FDSS agonist mode; AID 493084; note: 0% is about no effect
#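 TRHR-expressing cells loaded with fluo-8 calcium dye; 23 nL library compound pin-transferred, kinetic FDSS fluorescence (Ex 480/Em 530) recorded about 180 s for agonist-induced calcium release, before a 10 nM TRH EC20 addition for potentiator mode.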
# * hit, by the source's call; ! = not confirmed by another sample. Cut-off read from the data, not from the text of the source, unless noted: active = activation above about 30%; inactive = the rest.
SMILES,D1 PAM,TRHR PAM,D1 antag,D1 agonist,TRHR ag
CC1=CC(C)(C)Nc2ccc(C)cc21,3,-4,4,1,0
O=C(/C=C/c1ccccc1)N1c2ccccc2Sc2ccc(C(F)(F)F)cc21,4,-3,8,3,1
CN(C)CCCOc1nn(Cc2ccccc2)c2ccccc12,-8,17,-31*,18,1
OC(COc1ccc(F)cc1Cl)CN1CCC(Cc2ccccc2)CC1 (stereo not given),-7,-5,-72*,61*,0
CC1(C)O[C@@H]2[C@H](O1)[C@@H](COS(=O)(=O)O)O[C@H]2n1cnc2c(N)ncnc21,-4,2,-31*,3,0
O=C(c1ccc2c(c1)N(Cc1ccc(F)cc1)C(=O)c1ccccc1S2(=O)=O)N1CCN(Cc2ccccc2)CC1,1,-9,-5,7,1
CCOc1ccc(S(=O)(=O)N2CCC(C(=O)OCc3cccc(OC)c3OC)CC2)cc1,-4,-5,0,22,3
COc1ccc(C(=O)NCC(=O)OC(C(=O)Nc2cc(C(F)(F)F)ccc2Cl)c2ccccc2)cc1OC (stereo not given),-1,2,-16,5,-1
Cc1cccc(-n2ncc3c(NC4CCCCC4)ncnc32)c1,-7,10,6,2,2
Cc1nc2sc(C)c(C)n2c(=O)c1S(=O)(=O)N1CCN(c2ccccc2F)CC1,-5,35*,-29,4,0
Cc1cccc(OCCn2c(-c3ccc(Cl)cc3)nc3ccccc3c2=O)c1C,0,-1,8,1,0
COc1cc(-c2noc(-c3nnn(-c4ccc(Cl)cc4)c3C)n2)cc(OC)c1OC,0,5,-33*,2,0
CCOc1ccc(NC(=O)CN(C)C(=O)CCCn2c(=O)oc3ccccc32)cc1OCC,0,38*,-3,2,0
CC(C)COC(=O)C(N)C(C(=O)OCC(C)C)c1ccccc1 (stereo not given),-5,-1,-35*,2,0
CC(=O)c1cccc(NC(=O)Nc2sc3nc4n(c(=O)c3c2C)CCC(C)CC4)c1 (stereo not given),-3,13,1,2,0
COc1ccccc1CNC(=O)COc1ccccc1OC,-2,-3,11,4,0
CC1CCN(c2ncnc3ccccc23)CC1,-5,-1,-34*,22,2
Clc1ccc(CCNC(c2ccc(Cl)cc2)c2nnc(-c3ccccc3)o2)cc1 (stereo not given),-2,-8,9,35*,4
CC1=C(C(=O)Nc2ccc(C)cc2Cl)C2(CCCCC2)OC1=O,-3,7,14,8,0
CC(C)Oc1ccc(C(=O)Nc2ccc([N+](=O)[O-])cc2)cc1,-9,-3,-15,36*,1
Cc1cccc2nc(CSc3nc4ccc([N+](=O)[O-])cc4[nH]3)cn12,-22,4,-37*,0,-3
CCN(c1ccccc1)S(=O)(=O)c1ccc(Cl)c(NC(=O)COC(=O)c2ccc(O)cc2)c1,-4,0,-4,8,0
O=C(NCCS(=O)(=O)N1CCN(c2ccccc2F)CC1)C1CC(=O)N(c2ccccc2)C1 (stereo not given),-2,5,4,115*!,0
Cc1cc(C(F)(F)F)nn1Cc1n[nH]c(=S)n1-c1ccc(Cl)cc1,0,3,-12,1,0
COc1ccccc1/C=C/C(=O)c1ccc(Cl)cc1,-6,-7,-36*,12,0
SMILES,D1 PAM,TRHR PAM,D1 antag,D1 agonist,TRHR ag
Cc1ncoc1C(=O)N1CCCC(CCC(=O)NCc2ccc(F)c(F)c2)C1 (stereo not given),-1,-2,-4,2,0
CCN1C(=O)c2ccccc2S(=O)(=O)c2ccc(C(=O)NCc3ccccc3OC)cc21,-2,-3,2,3,0
S=C(NCCc1c[nH]c2ccccc12)NC1CC1,-3,32*,0,1,0
O=C(NCc1cccs1)c1cc(-c2ccc(O)cc2)on1,-2,9,9,50*,-1
CCCOc1cccc(C(=O)NC(=S)Nc2ccc(N3CCN(C)CC3)cc2)c1,-10,8,15,4,0
O=C(COC(=O)c1c(Cl)ccc(Cl)c1Cl)NC1CCS(=O)(=O)C1 (stereo not given),10,7,5,0,0
CCOc1ccc(CCNC(=O)c2cn(-c3cccc(OC)c3)c(=O)c3ccccc23)cc1,-3,10,-42*,1,0
Cc1cc(=O)n(CC(=O)NCc2ccc(OC(C)C)cc2)c2c1c(C)nn2-c1cccc(F)c1,-1,7,15,1,0
CCCCNC(=O)c1onc(CSc2ccc(F)c(F)c2)c1C(=O)O,-1,-3,18,0,0
CC(C)NC(=O)CCCN1C(=O)CCn2nc(-c3cccn3C)cc21,3,6,-22,1,1
CCOc1cc(C2NC(=O)c3c(sc4c3CCN(C)C4)N2)ccc1OC(=O)c1ccccc1Cl (stereo not given),-1,-1,-14,35*,-1
COc1ccc(CN2C3CCCC2CC(NC(=O)/C=C/c2ccccc2)C3)cc1 (stereo not given),-4,-1,-51*,77*,-1
Cc1ccc2scc(N3CCN(c4ccc(F)cc4)CC3)c(=O)c2c1,-2,39*,5,2,0
CCOC(=O)c1ccc(COc2ccc(C(C)C)cc2)o1,-4,3,8,7,1
OC(CCN1CCCCC1)(c1ccccc1)C1C[C@@H]2C=C[C@H]1C2 (stereo not given in full),-4,-10,24,12,-1
COc1ccc(-c2nn(C)c3sc(C(=O)N4CCN(c5ccccc5F)CC4)cc23)cc1OC,4,19,2,-1,0
CC1=CC(C)(C)Nc2ccc(Cc3ccc4c(c3)C(C)=CC(C)(C)N4)cc21,7,38*,70,3,0
CCc1ccc2c(c1)NC(c1ccc(C)cc1)=NC(c1cccs1)=N2,2,1,-1,0,-1
CCOC(=O)N1CCC(NC(=O)C2CCCN(Cc3nc(-c4ccc(CC)cc4)oc3C)C2)CC1 (stereo not given),-5,10,-34*,37*,-1
Cc1[nH]c2ccc(F)cc2c1CCNC(=O)c1cc2cc(Cl)ccc2oc1=O,-1,4,-1,-1,0
Cc1cccc2cc(CN(Cc3ccco3)C(=O)Nc3cccc(C#N)c3)c(Cl)nc12,-8,-5,-55*,14,3
COc1ccc(SCCN2CC[C@@H](O)CCC2=O)cc1,-4,1,-58*,-3,0
Cc1ccccc1C1CCCN(C(=O)c2cc(COc3c(F)cccc3F)on2)C1 (stereo not given),-6,-5,-33*,16,3
CCN1C(=O)C(Cc2nc3ccccc3c(=O)n2-c2ccccc2)c2ccccc21 (stereo not given),-1,6,-54*,2,0
Cc1nnc(SCc2cc([N+](=O)[O-])cc3c2OCOC3)n(N)c1=O,-6,8,-42*,2,0
Cc1ccc(/C(N)=N/OC(=O)Cc2cccs2)cc1,7,6,10,0,0
